Where “and” joins values, the source holds several entries; their conditions need not be identical. Equal entries are not always repeated. Results filed as inconclusive are left out. Some structures have more than one record in an assay (separate samples or runs), and their calls can disagree. Calls of active or inactive are those of the source. Rule for the calls, unless noted: active = hit-call score of the fitted dose curve at least 0.9, where 1 is the maximum; inactive = score below 0.9.
Columns and labels:
[1] = CCTE_Shafer_MEA_dev_firing_rate_mean: CCTE's Neural Network Formation Assay for Mean Firing Rate, Shafer Lab (AID 2284031);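 for AC50: curve fitted for loss of firing so AC50 reflects decreased mean firing rate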
Procedure, shortened: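 Primary rat cortical neurons on 48-well MEA plates, exposed from plating day 0 with dosing renewed on DIV 5 and 9. Mean well firing rate over active electrodes, recorded days 5, 7, 9, 12, summarised as trapezoidal AUC.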

[2] = CCTE_Shafer_MEA_dev_per_burst_spike_percent: CCTE's Neural Network Formation Assay for Percent of Spikes in a Burst, Shafer Lab (AID 2284032);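 for AC50: fitted as a decrease in burst spike percentage below DMSO baseline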
Procedure, shortened: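 Rat primary cortical neurons on 16-electrode MEA wells, dosed from plating day 0 for 12 days with renewal on DIV 5 and 9; spikes-in-bursts percentage averaged over bursting electrodes, collapsed as AUC across days 5, 7, 9, 12; loss direction versus DMSO.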

[3] = CCTE_Shafer_MEA_dev_burst_rate: CCTE's Neural Network Formation Assay for Burst Rate, Shafer Lab (AID 2284042);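 for AC50: potency for loss of burst rate below DMSO control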
Procedure, shortened: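 Cells plated, treated day 0; recorded DIV 5, 7, 9, 12; fed and re-treated DIV 5, 9. Endpoint: bursts per recording time, active-electrode well mean, trapezoidal AUC, fitted in decreasing direction against DMSO baseline.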

[4] = CCTE_Shafer_MEA_dev_per_burst_interspike_interval: CCTE's Neural Network Formation Assay for Burst Interspike Interval, Shafer Lab (AID 2284044);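 note: mean spike spacing inside bursts as AUC over recordings on days 5 7 9 12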;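 for AC50: potency for a decrease of within-burst interspike interval below DMSO level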
Procedure, shortened: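 Neurons from rat cortex plated onto PEI-coated MEA wells with laminin […] at 1.5 x 10^5 cells/well, then treated from day 0. Media and compound fully replaced on DIV 5 and 9. Extracellular spontaneous firing recorded four times; interspike interval per burst summarised as AUC.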

[5] = CCTE_Shafer_MEA_dev_interburst_interval_mean: CCTE's Neural Network Formation Assay for Mean Interburst Interval, Shafer Lab (AID 2284046);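 note: well-mean interburst interval of bursting electrodes as AUC over four recording days; curve fitted for decrease in interburst interval relative to DMSO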
Procedure, shortened: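 Developing rat cortical networks on 48-well MEAs receive compound from the day of plating. Burst intervals from each active electrode are averaged per well, and AUC over the recording days is fitted in the negative direction against DMSO.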

[6] = CCTE_Shafer_MEA_dev_inter_network_spike_interval_mean: CCTE's Neural Network Formation Assay for Mean Inter-network Spike Interval, Shafer Lab (AID 2284047);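 for AC50: potency for a decrease in mean inter-network spike interval below DMSO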
Procedure, shortened: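 Rat cortical cultures, 1.5 x 10^5 cells/well on 48-well MEA plates; continuous exposure days 0–12, medium and compound refreshed DIV 5, 9. Mean time between consecutive network-spike peaks; AUC across DIV 5/7/9/12; DMSO baseline, negative fitting direction.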

[7] = CCTE_Shafer_MEA_dev_network_spike_peak: CCTE's Neural Network Formation Assay for Mean Number of Electrodes in Network Spike, Shafer Lab (AID 2284049);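 for AC50: fitted for loss of signal meaning fewer electrodes in network spikes than DMSO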
Procedure, shortened: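 Continuous 12-day exposure of rat cortical cultures, starting at plating, on MEA plates. Endpoint: electrodes participating in network-spike peaks, AUC across DIV 5–12, DMSO as negative control.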

[8] = CCTE_Shafer_MEA_dev_spike_duration_mean: CCTE's Neural Network Formation Assay for Mean Spike Duration, Shafer Lab (AID 2284051);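 note: mean network spike duration pooled as area under curve over DIV 5 to 12 recordings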;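 for AC50: potency for a decrease in mean network spike duration versus DMSO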
Procedure, shortened: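 Readout is the average length of network spikes, clustered firing across electrodes, summed over DIV 5, 7, 9 and 12 as area under the curve. Neurons from rat cortex developed networks on MEA plates under continuous 12-day exposure.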

[9] = CCTE_Shafer_MEA_dev_network_spike_duration_std: CCTE's Neural Network Formation Assay for Standard Deviation of Network Spike Duration, Shafer Lab (AID 2284052);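 note: area under curve of spike duration SD across recording days 5 to 12; hits are decreases in network spike duration SD versus DMSO vehicle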
Procedure, shortened: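 Read-out is the trapezoidal area-under-the-curve across recordings made on days 5, 7, 9 and 12, fitted in the negative direction against DMSO baseline. Neurons were primary rat cortical cells treated from day 0, with treatment renewed at each feed.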

[10] = CCTE_Shafer_MEA_dev_per_network_spike_spike_number_mean: CCTE's Neural Network Formation Assay for Mean Number of Spikes in a Network Spike, Shafer Lab (AID 2284053);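 for AC50: fitted as decrease in spikes per network spike relative to DMSO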
Procedure, shortened: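 Continuous twelve-day exposure of developing rat cortical networks grown over 16 microelectrodes per well; spontaneous firing is captured at four time points, and the per-network-spike spike number is integrated over development by trapezoidal AUC.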

[11] = CCTE_Shafer_MEA_dev_per_network_spike_spike_percent: CCTE's Neural Network Formation Assay for Percent of Spikes in a Network Spike, Shafer Lab (AID 2284054)
Procedure, shortened: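 Primary rat cortical neurons on 16-electrode MEA wells (PEI-coated, laminin at plating), exposed from day 0 with renewal at DIV 5 and 9; spikes within 0.05 s of network-spike peaks over total spikes, AUC across days 5, 7, 9, 12.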

[12] = CCTE_Shafer_MEA_dev_active_electrodes_number: CCTE's Neural Network Formation Assay for Number of Active Electrodes, Shafer Lab (AID 2284040; active = hit-call score of the fitted dose curve at least 0.9, where 1 is the maximum;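 for AC50: potency for loss of active electrodes versus DMSO so lower counts are hits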)
Procedure, shortened: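 Primary rat cortical neurons on 16-electrode MEA wells, exposed from day 0 through day 12 with compound renewed at DIV 5 and 9 feeds. Active electrodes (mean firing ≥5 spikes/min) counted at DIV 5, 7, 9, 12; trapezoidal AUC across days, loss-of-signal versus DMSO.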

[13] = target: Estrogen receptor (Homo sapiens) (UniProt P03372); assay: CCTE_Deisenroth_AIME_384WELL_LUC_Active: CCTE's 384-well Estrogen Receptor Transactivation Assay with AIME metabolic competence (ERTA luciferase; metabolism positive), Deisenroth Lab (AID 2284030; active = hit-call score of the fitted dose curve at least 0.9, where 1 is the maximum)
Chain of Estrogen receptor (Homo sapiens) (P03372 whole entry, looked up): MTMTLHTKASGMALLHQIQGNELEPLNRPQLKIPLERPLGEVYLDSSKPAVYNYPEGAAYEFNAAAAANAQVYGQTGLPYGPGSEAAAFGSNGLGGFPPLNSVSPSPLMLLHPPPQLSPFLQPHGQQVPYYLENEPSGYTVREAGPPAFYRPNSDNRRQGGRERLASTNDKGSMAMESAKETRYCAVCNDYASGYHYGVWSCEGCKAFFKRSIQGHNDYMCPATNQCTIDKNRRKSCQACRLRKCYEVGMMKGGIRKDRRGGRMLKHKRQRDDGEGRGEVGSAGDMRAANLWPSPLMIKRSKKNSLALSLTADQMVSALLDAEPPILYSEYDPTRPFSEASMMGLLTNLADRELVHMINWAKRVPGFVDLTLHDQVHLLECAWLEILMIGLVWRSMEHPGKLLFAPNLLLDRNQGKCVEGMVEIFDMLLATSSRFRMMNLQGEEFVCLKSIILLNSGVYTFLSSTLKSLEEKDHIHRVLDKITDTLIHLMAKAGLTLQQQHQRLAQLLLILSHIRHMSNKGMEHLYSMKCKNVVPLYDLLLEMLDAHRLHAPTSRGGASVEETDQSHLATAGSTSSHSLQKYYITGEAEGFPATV
Procedure, shortened: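 AIME metabolism-positive mode: chemicals 0.002 - 200 uM, 2 h with alginate-bound PB/BNF-induced rat S9 → medium to VM7Luc4E2 ERTA, 24 h → luciferase. Positive fit vs 17beta-estradiol; n=4 typical.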

[14] = target: Estrogen receptor (Homo sapiens) (UniProt P03372); assay: CCTE_Deisenroth_AIME_384WELL_LUC_Inactive: CCTE's 384-well Estrogen Receptor Transactivation Assay without AIME metabolic competence (ERTA luciferase; metabolism negative), Deisenroth Lab (AID 2284038; active = hit-call score of the fitted dose curve at least 0.9, where 1 is the maximum;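 note: VM7Luc4E2 breast cells given medium preincubated 2 h with S9-free microspheres; hits raise estrogen receptor luciferase signal so potencies reflect agonists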)
Procedure, shortened: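 Metabolism-negative mode: chemicals (10-point, 0.002–200 uM) held 2 h with alginate-water microspheres, then conditioned medium applied to VM7Luc4E2 cells for 24 h. Luciferase induction referenced to 17beta-estradiol.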

[15] = target: Estrogen receptor (Homo sapiens) (UniProt P03372); assay: CCTE_Deisenroth_AIME_384WELL_LUC_Shift: CCTE's 384-well Estrogen Receptor Transactivation Assay with AIME metabolic competence data shift (ERTA luciferase; difference in metabolism positive and negative), Deisenroth Lab (AID 2284041);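 note: shift is response with S9 minus without S9 so positive means metabolism raised ER signal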
Procedure, shortened: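 Here, parent compounds undergo 2 h phase I metabolism by PB/BNF-induced rat S9 before 24 h transactivation in VM7Luc4E2 cells; the curve models S9-positive minus S9-negative response over a 10-point series.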

DIO2 (gene 1734) = assay: CCTE_GLTED_hDIO2: CCTE's human Deiodinase 2 (DIO2) Inhibition Assay, Great Lakes Toxicology and Ecology Division (GLTED) Lab (AID 2284050; active = hit-call score of the fitted dose curve at least 0.9, where 1 is the maximum)
Procedure, shortened: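 Cell-free human DIO2 incubated 3 h with chemical; liberated iodide quantified by Sandell-Kolthoff absorbance. Triplicate plates; loss of signal fitted vs DMSO.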

Measured: AC50

O=C(O)C=CC(F)(C(F)(F)F)C(F)(F)F
not listed: [12] | [13] | [14] | [15] | DIO2 (gene 1734)
inactive: all other assays above

OCC(F)(F)OC(F)(F)C(F)(F)OC(F)(F)CO
not listed: [13] | [14] | [15] | DIO2 (gene 1734)
inactive: all other assays above

O=C(O)CF
inactive: [13] | [14] | [15]

CCCN(CCC)c1c([N+](=O)[O-])cc(C(C)C)cc1[N+](=O)[O-]
active: [13] 13.3 µM
inactive: [14] | [15]

c1cc2c3c(cccc3c1)CC2
not listed: [13] | [14] | [15] | DIO2 (gene 1734)
inactive: all other assays above

O=c1ssc(Cl)c1Cl
active: DIO2 (gene 1734) 13.8 µM
inactive: [13] | [14] | [15]

O=C(O)C(F)(OC(F)(F)C(F)(F)C(F)(F)F)C(F)(F)F (stereo not given)
active: [3] 11.7 µM
inactive: [1] | [2] | [12] | [3] | [4] | [5] | [6] | [7] | [8] | [9] | [10] | [11]

CC(O)C(F)(F)C(F)(F)F (stereo not given)
not listed: [13] | [14] | [15] | DIO2 (gene 1734)
inactive: all other assays above

O=S(=O)(c1ccc(O)cc1)c1ccc(O)cc1
not listed: [13] | [14] | [15] | DIO2 (gene 1734)
inactive: all other assays above

OCC(F)(F)OC(F)(F)C(F)(F)OC(F)(F)C(F)(F)OC(F)(F)CO
not listed: [13] | [14] | [15] | DIO2 (gene 1734)
inactive: all other assays above

CCCCCCCc1ccc(O)cc1
active: DIO2 (gene 1734) 136 µM

CCNc1nc(Cl)nc(NC(C)(C)C)n1
inactive: DIO2 (gene 1734)

COC(N)=O
inactive: [13] | [14] | [15]

Cc1cccc(N)c1
inactive: [13] | [14] | [15]

O=P(Oc1ccccc1)(Oc1ccccc1)Oc1ccccc1
active: [7] 2970 nM
not listed: [13] | [14] | [15] | DIO2 (gene 1734)
inactive: all other assays above

CCOS(=O)(=O)OCC
inactive: [13] | [14] | [15]

CCCCC(CC)COC(=O)c1c(Br)c(Br)c(Br)c(Br)c1C(=O)OCC(CC)CCCC (stereo not given)
active: [7] 330 nM
not listed: [13] | [14] | [15] | DIO2 (gene 1734)
inactive: all other assays above

COC(=O)C(F)(F)C(F)(F)OC(F)(C(F)(F)F)C(F)(F)OC(F)=C(F)F (stereo not given)
active: DIO2 (gene 1734) 18.2 µM

O=C(O)C(F)(F)C(F)(F)C(=O)O
not listed: [13] | [14] | [15] | DIO2 (gene 1734)
inactive: all other assays above

CCOP(=S)(OCC)SCSCC
inactive: [1] | [2] | [3] | [4] | [5] | [6] | [8] | [9] | [11]
active: [2] 74.7 µM | [12] 81.3 µM and 23.2 µM | [5] 50 µM | [7] 74.9 µM and 26.4 µM | [8] 72.3 µM | [10] 50 µM and 12.1 µM | [11] 92 µM

O=C(O)C(F)(F)OC(F)(F)C(F)(F)OC(F)(F)C(=O)O
not listed: [13] | [14] | [15] | DIO2 (gene 1734)
inactive: all other assays above

c1nc[nH]n1
inactive: [13] | [14] | [15]

OCC(F)(F)OC(F)(F)C(F)(F)OC(F)(F)C(F)(F)OC(F)(F)F
active: [7] 818 nM
not listed: [13] | [14] | [15] | DIO2 (gene 1734)
inactive: all other assays above

CCCCOCCOP(=O)(OCCOCCCC)OCCOCCCC
inactive: [15]

CO/N=C(/C(=O)OC)c1ccccc1COc1ccccc1C
active: [1] 1 µM | [2] 0.639 µM | [12] 857 nM | [3] 0.403 µM | [4] 2.25 µM | [5] 0.939 µM | [6] 0.712 µM | [7] 567 nM | [8] 0.688 µM | [9] 0.312 µM | [10] 518 nM | [11] 0.902 µM

O=C(O)C(F)(F)OC(F)(F)C(F)(F)OC(F)(F)F
not listed: [13] | [14] | [15] | DIO2 (gene 1734)
inactive: all other assays above

C=CC(=O)OCC(F)(F)C(F)F
inactive: [1] | [3] | [6] | [9]
active: [2] 5.66 µM | [12] 4450 nM | [4] 2.98 µM | [5] 8.7 µM | [7] 9040 nM | DIO2 (gene 1734) 47.3 µM | [8] 15 µM | [10] 4850 nM | [11] 15 µM

O=P1(N(CCCl)CCCl)NCCCO1 (stereo not given)
not listed: [13] | [14] | [15] | DIO2 (gene 1734)
inactive: all other assays above

— PubChem BioAssay (EPA / NIEHS)
